From PubChem BioAssay
Only some compounds are listed: those with a hit (about 12% of all), similar ones and a draw of the others.
G9a block: blocks human histone lysine methyltransferase G9a; Potency, µM (highest dose often 102 µM), for the others: at the highest dose activity, negative = inhibition, hits mostly inhibitors; Q96KQ7; G9a H3K9 monomethylation, AlphaScreen, 2 h; AID 504332; 8.8% of 350,000 active; also: potency is read from the fitted curve at half-maximal effect; % is scaled to controls: 0 for no effect and ±100 for the full control effect; nearly all actives have a fitted effect of over 75% in size
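Signal arises when biotinylated H3K9 peptide, once monomethylated, bridges streptavidin donor and antibody-captured acceptor beads. Enzyme at 20 nM was preincubated 15 min with test compounds; peptide 500 nM and SAM 20 uM then reacted for 2 h.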
PLK1 PBD inh: blocks phosphopeptide binding to human PLK1 polo-box domain | Plk1 PBD binding of FITC phosphopeptide, fluorescence polarization | Potency, µM, for the others: max response, negative = inhibition, usual class: inhibitors | 2.8% of 360,000 active; also: potency is read from the fitted curve at half-maximal effect; series mostly up to about 57 µM; % is scaled to controls: 0 for no effect and ±100 for the full control effect; nearly all actives have a fitted effect of over 65% in size
JMJD2A Tudor inh: JMJD2A Tudor domain (human) inhibition; O75164; AlphaScreen JMJD2A-Tudor / H3K4me3 peptide binding; Potency, µM (doses to about 114 µM), for inactives: top-dose activity change, negative = inhibition, hits mostly inhibitors; 4.4% of 390,000 active; also: potency is read from the fitted curve at half-maximal effect; % is scaled to controls: 0 for no effect and ±100 for the full control effect; nearly all actives have a fitted effect of over 50% in size
Target sequence (O75164 whole entry, looked up, the tested form may be a part): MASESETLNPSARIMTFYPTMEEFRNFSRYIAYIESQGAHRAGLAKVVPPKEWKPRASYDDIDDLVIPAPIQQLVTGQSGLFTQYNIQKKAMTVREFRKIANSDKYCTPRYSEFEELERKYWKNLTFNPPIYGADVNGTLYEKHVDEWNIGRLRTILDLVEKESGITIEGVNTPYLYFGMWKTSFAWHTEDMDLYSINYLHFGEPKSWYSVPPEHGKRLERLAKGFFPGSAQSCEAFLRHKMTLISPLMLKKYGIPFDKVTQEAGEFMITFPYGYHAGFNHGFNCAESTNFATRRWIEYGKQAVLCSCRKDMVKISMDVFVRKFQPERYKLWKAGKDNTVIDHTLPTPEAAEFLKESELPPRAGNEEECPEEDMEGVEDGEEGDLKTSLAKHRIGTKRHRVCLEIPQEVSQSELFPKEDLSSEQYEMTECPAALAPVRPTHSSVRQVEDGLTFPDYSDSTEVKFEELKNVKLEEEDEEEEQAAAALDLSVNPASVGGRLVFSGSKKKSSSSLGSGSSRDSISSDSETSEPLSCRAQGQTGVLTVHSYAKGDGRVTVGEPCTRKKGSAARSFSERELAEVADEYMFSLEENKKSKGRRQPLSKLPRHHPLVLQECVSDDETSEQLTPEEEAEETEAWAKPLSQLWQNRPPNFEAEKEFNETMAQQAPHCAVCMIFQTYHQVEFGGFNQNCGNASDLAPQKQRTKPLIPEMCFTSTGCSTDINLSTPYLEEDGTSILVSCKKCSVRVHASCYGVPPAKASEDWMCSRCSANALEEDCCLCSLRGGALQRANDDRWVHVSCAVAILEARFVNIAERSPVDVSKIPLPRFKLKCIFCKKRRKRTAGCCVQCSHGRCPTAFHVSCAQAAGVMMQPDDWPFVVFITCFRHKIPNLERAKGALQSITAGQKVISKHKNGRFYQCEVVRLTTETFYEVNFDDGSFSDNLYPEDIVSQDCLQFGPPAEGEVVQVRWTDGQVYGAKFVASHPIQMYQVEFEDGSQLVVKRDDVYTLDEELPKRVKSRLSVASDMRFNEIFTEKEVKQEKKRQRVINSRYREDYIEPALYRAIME
BAZ2B inh: blocks human BAZ2B; 4.4% of 360,000 active; AID 504333; AlphaScreen BAZ2B-H3K14Ac peptide displacement; Potency, µM (series often up to 114 µM), for the others: at the top dose activity change, negative = inhibition, actives largely listed as inhibitors; Q9UIF8; also: potency is read from the fitted curve at half-maximal effect; % is scaled to controls: 0 for no effect and ±100 for the full control effect; nearly all actives have a fitted effect of over 60% in size
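Complex of BAZ2B and biotin-H3K14Ac (50 nM apiece) forms over 30 min at RT, then faces library compounds up to 110 uM for another 30 min; AlphaScreen beads added, 20 min dark incubation, luminescence read.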
PI5P4Ka inh: inhibitors of human PI5P4K alpha; max response, %; PI5P4Kalpha enzyme, ADP-Glo luminescence, 60 min; hits give low values; P48426; 1.2% of 330,000 active; active = max response of -50% or lower; inconclusive = between -30% and -50%; inactive = -30% or higher; also: value at the top dose of about 77 µM; % is scaled to controls: 0 for no effect and ±100 for the full control effect
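Single end-point luminescence (ADP-Glo) quantified ADP from PI5P4Kalpha turnover; ATP 5 microM final, 1 h at RT, 0.1% CHAPS and 0.28 mM EGTA in HEPES pH 7.4.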
HP1b chromo inh: HP1-beta chromodomain-methylated histone interaction inhibition; AID 540317; 0.56% of 390,000 active; AlphaScreen HP1-beta / biotin-H3K9me3 peptide binding; P83916; Potency, µM (top dose mostly 114 µM), for the others: at the highest dose activity change, negative = inhibition, most hits filed as inhibitors; also: potency is read from the fitted curve at half-maximal effect; nearly all actives have a fitted effect of over 70% in size
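HP1-beta protein (50 nM final) preincubated 30 min at room temperature with biotinylated H3(1-18)K9me3 peptide (50 nM) in PBS pH 7.4, 0.01% Tween-20, then compound added for 30 min. AlphaScreen streptavidin donor/nickel chelate acceptor beads (10 ug/mL final), 30 min dark, luminescence read.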
Active calls of the source: *; ? = inconclusive; / = no result shown; [ ] = another dose, or the depositor's remark. Unless noted, calls follow the shape of the dose curve; as a rule, active = well fitted curve in the direction sought with a large enough effect; inconclusive = small, poorly fitted or top-dose-only effect, or another doubt; inactive = no such curve, though single readings can be large; an effect the other way counts as inactive or inconclusive.

SMILES	G9a block	PLK1 PBD inh	JMJD2A Tudor inh	BAZ2B inh	PI5P4Ka inh	HP1b chromo inh
Cc1ccc(NC(=S)N/N=C/c2ccc([N+](=O)[O-])s2)cc1	40µM*	-4%	40µM*	14µM*	4	?
Cc1cccc(NCc2cc(Cl)ccc2O)n1	2%[59 µM]	-6%	-5%	13%	/	21%
O=C(Nc1ccc([N+](=O)[O-])cc1)c1ccccc1	19%[59 µM]	-10%	-9%	-2%	-1	17%
O=C(CCSc1ccc(Cl)cc1)NCc1ccccn1	1%	-19%	1%	-16%	0	37%
Cc1ccc(C(=O)N2CCN(c3cc4c(cc3[N+](=O)[O-])n(C)c(=O)n4C)CC2)cc1	-36%	-9%	-8%	50µM*	/	9%
CC1(C)CC(=O)C2=C(C1)NC(Nc1nc3ccccc3o1)=NC2c1ccccc1Cl (configuration not stated)	/	/	-8%[57.1 µM]	/	/	28%[57 µM]
Cc1ccc(NC(=O)c2ccc(NC(=O)N3CCSc4ncccc43)cc2)cc1Cl	?	/	-12%	-22%	/	23%
CCOC(=O)c1csc(NC(=O)CCS(=O)(=O)c2ccc(Cl)cc2)n1	/	-20%	/	/	2	/
COC(=O)c1scc(C)c1NC(=O)Nc1ccccc1	26%[59 µM]	-3%	-3%	1%	4	18%
OCCN1CCN(CC(O)COc2ccc(Cl)cc2)CC1 (configuration not stated)	50µM*	1%	-24%	?	-5	16%
CC(=O)c1ccc(NS(=O)(=O)c2ccc3[nH]c4c(c3c2)CCCC4)cc1	?	/	?	79µM*	/	-12%
Cc1ccc(-n2nnnc2-c2cnoc2-c2cccc(F)c2)cc1	-1%[59 µM]	21µM*	16µM*	28%	-24	22%
COc1ccc(/C=C/C(=O)Nc2ccc(C(N)=O)cc2)cc1OC	-3%	1%	2%	-12%	7	32%
CC1(C)Cc2c(sc3nnn(Cc4ccccc4)c(=O)c23)CO1	13µM*	?	7%	-7%	5	24%
CCOC(=O)C(C)(C)Sc1ncnc2nc[nH]c12	-8%[59 µM]	-6%	-11%	-2%	/	18%
Nc1cc(Cl)ccc1N1CCCCCC1	10µM*	-24%	-24%	-38%	-2	-14%
Cc1cccc(NNC(N)=S)c1	40µM*	-15%	-19%	?	4	-16%
CCCCn1c(N)c(N(CC(C)C)C(=O)COC(=O)c2ccccc2NCCO)c(=O)[nH]c1=O	4µM*	0%	2%	71µM*	4	24%
C=CCNCCOCCOc1ccc(Cl)cc1C(C)(C)C	8.9µM*	2%	2µM*	50µM*	9	-45%
CCOC(=O)C1(C)C=C(Nc2ccc(C)cc2)C(=O)N1c1ccccc1 (configuration not stated)	2%[59 µM]	/	3%	0%	/	44%
Cc1ccc(C(NC(=O)N2CCOCC2)C(Cl)(Cl)Cl)cc1F (configuration not stated)	-13%	27µM*	-17%	-3%	2	12%
COc1cc(/C=N/n2c(C)nc3ccccc3c2=O)cc(OC)c1O	13µM*	-3%	-22%	-27%	1	44%
CN(C)c1ccc(/C=N\NC(=O)c2csnn2)cc1	3%[0.0925 µM]	-10%	-6%[57.1 µM]	8%	-17	27%
COc1ccc(OC)c(-c2nnc3n2N=C(c2ccccc2OC)CS3)c1	/	/	79µM*	/	/	/
